Here are results for 27 molecules from PubChem BioAssay (EPA / NIEHS).

Each structure is given as a SMILES string. Results filed as inconclusive are left out. Calls of active or inactive are those of the source. Rule for the calls, unless noted: active = hit-call score of the fitted dose curve at least 0.9, where 1 is the maximum; inconclusive = response in the unintended direction; inactive = score below 0.9.

Chain of Estrogen receptor (Homo sapiens) (P03372 whole entry, looked up): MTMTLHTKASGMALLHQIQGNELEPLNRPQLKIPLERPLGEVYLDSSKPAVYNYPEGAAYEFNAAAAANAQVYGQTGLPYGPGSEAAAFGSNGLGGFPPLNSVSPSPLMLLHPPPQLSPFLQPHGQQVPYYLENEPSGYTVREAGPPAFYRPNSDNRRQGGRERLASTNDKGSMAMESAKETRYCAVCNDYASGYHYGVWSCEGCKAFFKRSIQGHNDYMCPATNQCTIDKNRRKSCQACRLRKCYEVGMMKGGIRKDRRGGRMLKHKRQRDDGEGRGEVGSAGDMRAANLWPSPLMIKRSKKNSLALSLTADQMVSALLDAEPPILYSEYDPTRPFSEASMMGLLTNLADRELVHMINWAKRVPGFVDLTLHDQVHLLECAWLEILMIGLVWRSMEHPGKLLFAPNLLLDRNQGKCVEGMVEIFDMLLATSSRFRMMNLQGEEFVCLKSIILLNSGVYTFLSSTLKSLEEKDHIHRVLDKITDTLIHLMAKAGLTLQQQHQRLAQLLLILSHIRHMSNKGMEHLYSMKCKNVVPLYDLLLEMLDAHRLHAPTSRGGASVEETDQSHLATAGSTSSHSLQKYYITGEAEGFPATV

One assay has as its target Estrogen receptor (Homo sapiens) (UniProt P03372). Nature of the assay: CCTE_Deisenroth_AIME_384WELL_LUC_Active: CCTE's 384-well Estrogen Receptor Transactivation Assay with AIME metabolic competence (ERTA luciferase; metabolism positive), Deisenroth Lab (AID 2284030). A digest of the protocol: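 Readout: bioluminescent luciferase induction in VM7Luc4E2 cells 24 hour after receiving medium from a 2 h rat hepatic S9 (induced, alginate microsphere) metabolism step. Concentrations 0.002 - 200 uM; activity scaled to 17beta-estradiol positive control.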
Turning to `CO[Si](OC)(OC)c1ccccc1`, the result was inactive.

In the case of `O=C(C(Cl)Cl)N1CCOC12CCCCC2`, the result was inactive.

Regarding `CC=C1CC2C=CC1C2` (configuration not stated), the outcome was inactive.

For `CCCCC/C=C\CCC=O`, the result was inactive.

Regarding `O=C1CCCC1`, the result was inactive.

Turning to `NC(CO)(CO)CO`, the molecule was called inactive.

As to `CCOC(=O)CC`, the outcome was inactive.

Take `O=C1C(N(CO)C(=O)NCO)N(CO)C(=O)N1CO` (configuration not stated): the result was inactive.

As to `CC1=NN(c2cc(S(=O)(=O)O)ccc2Cl)C(=O)C1N=Nc1ccccc1` (configuration not stated), the outcome was inactive.

On to `O=S(=O)(O)c1ccccc1C=Cc1ccc(-c2ccc(C=Cc3ccccc3S(=O)(=O)O)cc2)cc1`, for which the result was inactive.

As to `O=S1(=O)OC(c2ccc(O)cc2)(c2ccc(O)cc2)c2ccccc21`, the outcome was inactive.

With `CC(=O)OC(C)C`, the result was inactive.

Consider `CCCCCc1ccc(Cl)cc1`, for which the result was inactive.

Consider `CCN(CCC#N)c1ccc(N=Nc2c(Cl)cc([N+](=O)[O-])cc2Cl)cc1`, for which the result was inactive.

Take `CCCCCCCCCCOS(=O)(=O)O`: the call was inactive.

As for `O=C(C=Cc1ccccc1)OCc1ccccc1`, the result was inactive.

In the case of `CCCCC(CC)CCC(CC(C)C)OS(=O)(=O)O` (configuration not stated), the result was inactive.

As to `Cc1ccc(C(C)c2ccc(C)c(C)c2)cc1C`, the AC50 is 16 µM (active).

As to `O=C(c1ccccc1)C1CCC1`, the molecule was classed as inactive.

Turning to `OC1CCCC1`, the call was inactive.

Tested on in the next assay: not listed separately
Nature of the assay: CCTE_Shafer_MEA_dev_firing_rate_mean: CCTE's Neural Network Formation Assay for Mean Firing Rate, Shafer Lab (AID 2284031; active = hit-call score of the fitted dose curve at least 0.9, where 1 is the maximum; inactive = score below 0.9;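 note: AUC of well mean spike rate recorded on DIV 5 7 9 and 12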). A digest of the protocol: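 Rat primary cortical neurons were seeded on multielectrode arrays and treated from plating through day 12, with redosing at each feed. Spontaneous spiking was recorded four times; mean firing rate AUC was fitted downward against DMSO.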
As for `FC(F)=C(F)OC(F)(F)C(F)(F)C(F)(F)F`, the molecule was classed as inactive.

In the case of `COC(F)(F)C(F)(C(F)(F)F)C(F)(F)F`, the call was inactive.

As for `c1ccc2c(c1)ccc1cc3c(ccc4ccccc43)cc12`, the molecule was classed as inactive.

As to `CC=CC(F)(F)C(F)(F)C(F)(F)F`, the call was inactive.

With `CC1(C)S[C@@H]2[C@H](NC(=O)COc3ccccc3)C(=O)N2[C@H]1C(=O)O`, the molecule was called inactive.

In the case of `CCOC(F)(F)C(F)(F)C(F)(F)C(F)(F)F`, the molecule was classed as inactive.

Take `N[C@H]1C(O)O[C@H](CO)[C@H](O)[C@@H]1O` (some centres not stated): the outcome was inactive.

As a reminder, the AC50 is the concentration at which the activity in the assay is half-maximal.
